Source: PubChem (several laboratories)
Mdm2-MdmX inh: human Mdm2/MdmX binding inhibition. hit rate 3% among 330,000. O15151+Q00987. inhibition, % at 8 µM. SaOS-2 split-luciferase Mdm2/MdmX complementation, luminescence;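 active means inhibition of at least 50% at 8 µM in the primary screen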
Target sequence (O15151 whole entry, looked up): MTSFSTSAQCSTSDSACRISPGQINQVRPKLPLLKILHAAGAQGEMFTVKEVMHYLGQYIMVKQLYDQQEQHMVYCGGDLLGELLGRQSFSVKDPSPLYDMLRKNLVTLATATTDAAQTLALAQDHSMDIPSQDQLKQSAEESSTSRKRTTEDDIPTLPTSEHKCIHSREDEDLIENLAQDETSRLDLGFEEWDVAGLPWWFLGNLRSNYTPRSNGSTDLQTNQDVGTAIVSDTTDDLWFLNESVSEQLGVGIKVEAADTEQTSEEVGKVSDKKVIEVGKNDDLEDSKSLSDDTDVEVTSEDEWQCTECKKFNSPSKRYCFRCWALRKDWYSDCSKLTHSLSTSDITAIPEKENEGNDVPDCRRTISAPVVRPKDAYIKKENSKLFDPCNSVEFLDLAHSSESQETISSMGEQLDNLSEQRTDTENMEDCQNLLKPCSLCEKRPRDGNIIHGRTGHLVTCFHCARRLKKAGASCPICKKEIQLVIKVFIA
Target sequence (Q00987 whole entry, looked up): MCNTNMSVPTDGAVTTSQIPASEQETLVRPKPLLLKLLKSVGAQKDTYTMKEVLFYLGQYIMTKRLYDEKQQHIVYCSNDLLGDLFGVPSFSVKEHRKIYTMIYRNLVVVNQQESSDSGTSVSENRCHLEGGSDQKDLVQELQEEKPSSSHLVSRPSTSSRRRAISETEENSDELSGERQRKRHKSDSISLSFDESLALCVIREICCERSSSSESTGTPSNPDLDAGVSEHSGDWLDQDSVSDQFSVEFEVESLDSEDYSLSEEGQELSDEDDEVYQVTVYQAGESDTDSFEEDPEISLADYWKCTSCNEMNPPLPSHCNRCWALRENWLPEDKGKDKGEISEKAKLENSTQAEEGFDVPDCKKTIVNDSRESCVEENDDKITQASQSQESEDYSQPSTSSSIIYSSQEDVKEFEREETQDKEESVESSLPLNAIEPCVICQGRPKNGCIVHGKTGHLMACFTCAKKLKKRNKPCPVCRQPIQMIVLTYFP
CSC inhib: cancer stem cell inhibition. inhibition, % at 7.5 µM. hit rate 1.1% among 300,000. cancer stem cell-like cells viability, luminescence; in the data active means inhibition above about 75%; tested in HMLE shEcad cells
MPTP block: blocks calcium-induced mitochondrial swelling | isolated mouse mitochondria, Ca2+ swelling absorbance, 30 min | inhibition, % at 10 µM | hit rate 1.4% among 360,000 | AID 602449;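 active means inhibition of 50% or more, scaled per plate between neutral and stimulator controls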;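 further: 0% = DMSO wells given calcium and 100% = 1 mM EGTA wells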
Gli-Sufu antag: Gli-Sufu pathway antagonism. Sufu-KO-LIGHT fibroblasts, Gli luciferase reporter luminescence. inhibition, % at 5 µM. hit rate 0.74% among 340,000. AID 588413;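 active means inhibition above about 55%, limit read from the data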;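 further: 0% = DMSO-treated cells and 100% = wells with medium but no cells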
GRIN3A LBD mod: modulates the human NR3A ligand-binding domain. NR3A LBD differential scanning fluorimetry, Tm shift; 0% = protein alone, 100% = glycine-bound protein. Tm shift relative to glycine control, % at 25 µM. hit rate 2.5% among 340,000;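 active means melting temperature shift of at least 10% of the positive control shift, at one fixed dose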
Beta cell apopt: blocks beta cell apoptosis; INS-1E cytokine-induced death, ATP luminescence, 48 h; percent of positive-control rescue, neutral wells zero; protection from apoptosis, % (concentration not given with the values); hit rate 0.8% among 300,000; AID 435005;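 active means Every replicate reaches about 75%, or at least half do and their mean reaches it too, limit read from the data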;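 further: 0% = cytokine-treated negative control wells and 100% = positive control rescue; higher means more ATP so stronger rescue from cytokine killing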
The depositor's hits bear a star; x = no result shown. Compounds with a hit are over-represented: about 6.6% of the library has one in this group of screens.

SMILES | Mdm2-MdmX inh | CSC inhib | MPTP block | Gli-Sufu antag | GRIN3A LBD mod | Beta cell apopt
CC(C)[C@H]1COCCS(=O)(=O)N1Cc1ccccc1-c1cccc(Cl)c1 | 19.1 | x | -1.4 | -14.7 | 1.6 | x
O=C(Nc1ccc(Cl)cc1)N1CCCN(c2ccc(C(F)(F)F)cc2[N+](=O)[O-])CC1 | 12.5 | 82.8* | 34.6 | -9.3 | 8.0 | -3.0
CCOC(=O)C1CCN(C(=O)Cn2nc(C)n3nc(-c4ccc(CC)cc4)cc3c2=O)CC1 | 17.7 | -6.0 | 0.0 | -15.7 | -1.1 | 2.1
O=C(Nc1ccncc1)c1cncc(Br)c1 | 1.0 | -0.8 | -1.9 | -8.8 | 10.5* | -3.5
CC(C)CC(=O)Nc1ccc(C(=O)COC(=O)C2=COCCO2)cc1 | 6.6 | -3.8 | 0.3 | -11.4 | 0.5 | -5.6
Cc1nc(N2CCN(c3ccccn3)CC2)c2c(C)c(C(=O)N3CCN(c4ccccc4F)CC3)sc2n1 | x | x | -2.6 | 23.9 | -1.0 | -0.9
COc1cc(OC)c(OC)cc1/C=N/Nc1nc2ccccc2[nH]1 | 24.1 | -14.7 | 3.0 | 0.1 | -1.4 | -3.3
COc1ccc(NC(=S)Nc2ccc3cn[nH]c3c2)cc1 | 8.3 | 17.6 | 1.2 | 2.3 | 9.6 | -30.3
COc1ccc(OCC(=O)Nc2ccc(NC(=O)c3cccs3)cc2)cc1 | 1.5 | 7.2 | -1.2 | -39.6 | 32.3* | 1.5
Cc1ccc(NC(=O)c2ccc3c(c2)OCO3)cc1Cl | -343.3 | 8.2 | 1.0 | -101.9 | 16.9* | 8.8
O=C(CSc1nc2ccc([N+](=O)[O-])cc2[nH]1)NC1CCCCC1 | 20.2 | 7.6 | 4.7 | 8.4 | -2.2 | 19.6
CC(C)(C)c1nnc(N/N=C/c2cc(Br)ccc2O)n(N)c1=O | x | 112.1* | 4.5 | 54.9 | -5.2 | 95.1*
CC(=O)Nc1ccc(N/C(N)=N/c2nc(C)cc(C)n2)cc1 | 13.5 | 0.2 | -0.7 | 13.0 | -4.2 | x
O=C(COc1ccc(CNC[C@H]2O[C@@H](n3ccc(=O)[nH]c3=O)[C@H](O)[C@@H]2O)cc1)Nc1nccs1 | x | x | 0.1 | x | x | x
CCCCNC(=S)Nc1ccc2cn[nH]c2c1 | -9.5 | -5.2 | -1.2 | 1.5 | 21.3* | -6.8
COc1ccc(C(=O)COC(=O)CNC(=O)c2ccc(OC)cc2)cc1 | 9.4 | -17.6 | 0.0 | 2.6 | 11.4* | -8.2
O=S(=O)(Nc1nc(-c2ccccc2)cs1)c1cccc(C(F)(F)F)c1 | 7.2 | 33.3 | 9.4 | 17.9 | 7.2 | -1.1
NC(=O)c1ncc(C(F)(F)F)cc1Oc1cccc(F)c1 | 13.8 | -11.1 | 0.8 | -0.6 | 3.9 | -1.5
CC1CC(C)(C)CC2(C1)NC(=O)N(CC(=O)N1CCN(S(=O)(=O)c3ccc(F)c(F)c3F)CC1)C2=O (stereo unspecified) | x | x | -0.5 | 7.2 | 0.2 | x
CCNC(=O)C1(C)CCN1C(=O)CCc1cccc(Cl)c1 (stereo unspecified) | x | x | 2.2 | x | x | x
COc1ccc(CC(=O)Nc2c3c(nn2C(C)(C)C)CS(=O)(=O)C3)cc1 | 10.2 | -4.5 | 0.6 | -5.6 | 14.1* | -2.2
O=C1C=C(Nc2ccc(Cl)cc2)C(=O)N1c1ccc(Cl)cc1 | -14.4 | 22.9 | -0.1 | -23.2 | 2.9 | -5.3
Cc1cccc(NC(=O)c2cc(-c3cc(C)cc(C)c3O)n[nH]2)c1 | 14.2 | 76.2* | 23.3 | -8.6 | 35.7* | 7.0
Nc1cc(Cl)nc(N/N=C/c2c(O)ccc3ccccc23)n1 | -48.5 | 2.6 | -1.3 | -34.7 | 27.7* | 29.8
O=C(Cn1c(O)c(/C=C2\C=Nc3ccccc32)sc1=O)Nc1ccc2c(c1)OCO2 | 39.9 | 4.2 | 3.6 | 1.4 | 10.7* | -3.6
SMILES | Mdm2-MdmX inh | CSC inhib | MPTP block | Gli-Sufu antag | GRIN3A LBD mod | Beta cell apopt
Cc1snc(SCc2cccc(Cl)c2)c1C#N | 4.9 | 5.6 | -0.6 | -4.4 | 20.2* | -0.9
CCOC(=O)c1cc2occc2n1Cc1ccc(F)cc1 | 14.6 | 1.4 | 11.1 | -2.5 | 15.3* | -3.3
COc1ccc(Sc2nc(-c3ccccn3)ncc2OC)cc1 | 26.7 | -7.2 | -1.2 | 6.0 | -3.6 | 89.5*
COc1ccc(-c2sc3ccccc3c2C#CCCO)cc1 | 17.5 | 91.6* | -0.8 | -2.4 | -7.3 | -0.2
COc1cccc(C(=O)c2ccccc2NC(C)=O)c1 | x | x | -0.6 | x | x | x
O=[N+]([O-])c1ccc(N2CCN(C(=S)Nc3ccc(F)cc3)CC2)cc1 | 4.8 | 16.2 | 5.6 | 33.9 | -6.9 | 76.3*
CC(=O)Nc1ccc(S(=O)(=O)NC2CC(=O)N(c3ccc4c(c3)OCCO4)C2)cc1 (stereo unspecified) | -21.5 | -2.4 | -0.3 | 2.8 | 16.8* | x
C[C@H]1CN([C@@H](C)CO)C(=O)c2cc(-c3cccc(C#N)c3)cnc2O[C@H]1CN(C)C(=O)c1ccccn1 | x | x | -1.2 | x | x | x
CCN(CC)c1ccc(N=Cc2ccccc2[N+](=O)[O-])cc1 | 19.6 | -3.1 | 2.1 | -0.3 | -1.9 | 99.5*
C(=Nc1ccc(Nc2ccccc2)cc1)c1ccc2ccccc2c1 | x | 6.3 | -3.4 | -23.0 | -12.7 | 1.2
CNc1oc(/C=C/c2cccc(OC)c2)nc1C#N | -41.2 | 18.0 | -0.5 | -12.8 | 23.2* | -0.1
CN1OC[C@@H]2CN(Cc3ccccc3)[C@H](c3cccc(-c4ccccc4)c3)C[C@@H]21 | x | x | -1.6 | x | x | x
COc1ccc(C)cc1NC(=O)C(Sc1nnc(Nc2cc(C)ccc2OC)s1)c1ccccc1 (stereo unspecified) | 42.6 | 8.6 | 1.3 | 9.6 | 0.9 | 0.9
COCC(C)NCC(=O)NC(C)CCc1ccccc1 (stereo unspecified) | 18.1 | -3.7 | 0.0 | 5.2 | -2.6 | x
C=CCN(C(=O)CCC(=O)Nc1cc(C)on1)C(C(=O)NC(C)(C)C)c1cccc(OC)c1OC (stereo unspecified) | 35.9 | -14.3 | 1.1 | 1.4 | 401.4* | -0.8
CN1CCN(CC(=O)Nc2nnc(-c3cccs3)s2)CC1 | 0.7 | -33.1 | -8.4 | -1.3 | -11.6 | -1.1
O=C(NC1CC1)c1ccc(NS(=O)(=O)c2ccc(F)cc2)cc1 | 8.1 | 4.1 | -1.1 | -4.9 | 26.9* | -4.2
CNC(=O)c1ccc(NC(=O)/C=C/c2cccc(F)c2)cc1 | -19.1 | 21.3 | -0.6 | -39.3 | 14.0* | 2.2
COCCC(=O)N1CCC(Oc2ccc(C(=O)NCCC3=CCCCC3)cc2)CC1 | 28.0 | 40.3 | 0.6 | 6.0 | 2.7 | -2.0
Cc1ccc(S(=O)(=O)N(CC(=O)Nc2cccc([N+](=O)[O-])c2)C2CCCCC2)cc1 | -9.8 | x | 2.6 | 4.0 | -2.9 | 16.9
COc1ccc2[nH]cc(/C=N/NS(=O)(=O)c3ccc(C)cc3)c2c1 | 29.8 | 14.0 | 33.9 | 21.0 | 24.8* | 6.7
O=C(CSc1nccc(-c2cccs2)n1)Nc1ccc(Cl)cc1 | 12.2 | 22.5 | 10.2 | 0.0 | 25.6* | -6.7
O=C(CCCN1C(=O)/C(=C/c2cccs2)SC1=S)NNC(=O)c1ccncc1 | 17.5 | -4.7 | 4.8 | 1.7 | -4.3 | -1.7
O=C(Cn1cnc2c(oc3ccccc32)c1=O)N1CCCc2ccccc21 | -11.9 | -8.7 | -0.1 | -1.8 | -2.8 | 6.3
